Screening results from PubChem BioAssay.
mcGAS inh – blocks mouse cGAS activity. Q8C6L5. recombinant cGAS, Kinase-Glo ATP depletion luminescence. inhibition, % at 12.5 µM. 160,000 tested, 0.15% active. AID 1259399
Target sequence (Q8C6L5 whole entry, looked up): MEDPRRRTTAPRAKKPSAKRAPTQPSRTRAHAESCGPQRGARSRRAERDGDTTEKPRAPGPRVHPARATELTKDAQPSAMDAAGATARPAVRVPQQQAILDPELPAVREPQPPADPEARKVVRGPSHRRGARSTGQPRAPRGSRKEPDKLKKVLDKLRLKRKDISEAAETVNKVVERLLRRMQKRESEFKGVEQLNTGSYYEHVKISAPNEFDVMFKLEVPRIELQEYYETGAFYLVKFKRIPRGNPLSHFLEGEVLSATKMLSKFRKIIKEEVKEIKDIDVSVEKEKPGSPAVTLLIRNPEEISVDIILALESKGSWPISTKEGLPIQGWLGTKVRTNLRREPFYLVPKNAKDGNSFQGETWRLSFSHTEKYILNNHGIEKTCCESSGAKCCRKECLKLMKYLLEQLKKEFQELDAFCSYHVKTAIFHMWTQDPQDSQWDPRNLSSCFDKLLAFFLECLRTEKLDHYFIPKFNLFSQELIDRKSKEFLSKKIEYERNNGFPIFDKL
hcGAS lum – blocks human cGAS activity | inhibition, % at 12.5 µM | AID 1259398 | Q8N884 | recombinant h-cGAS, ATP depletion, Kinase-Glo luminescence | 290,000 tested, 0.081% active
NPYLR7 ag – activates Aedes aegypti NPYLR7 receptor. HEK293T NPYLR7/Galpha15, GCaMP6s calcium fluorescence. activation, % at 10 µM. 270,000 tested, 0.15% active; in the data active = activation above about 40%
Hits are given with their value. An excerpt weighted towards active compounds, which were near 0.24% of everything screened. Cut-off read from the data, not from the text of the source, unless noted: active = inhibition above about 40%; inactive = the rest.

Screening Oc1cccc(Nc2nccc3[nH]c(-c4ccccc4Cl)nc23)c1 returned mcGAS inh inactive, hcGAS lum inactive and NPYLR7 ag inactive.
`CCOC(=O)c1c(-c2ccc(C)cc2)csc1N=Cc1nc(-c2ccccc2)oc1O` gave mcGAS inh inactive, hcGAS lum inactive and NPYLR7 ag inactive.
`COc1ccc(-c2ccc(N)nc2)c(C)c1` gave hcGAS lum inactive and NPYLR7 ag inactive.
Screening c1ccc(CN2CCC(NCc3nc(C4CCCCC4)no3)CC2)cc1 returned mcGAS inh inactive, hcGAS lum inactive and NPYLR7 ag inactive.
Screening CN1CC2(CCCN(Cc3noc(C(C)(C)C)n3)CC2)OC1=O (centres undefined) returned mcGAS inh inactive, hcGAS lum inactive and NPYLR7 ag inactive.
For COc1ccc(C=CC(=O)c2cccs2)cc1O the results were mcGAS inh 55, hcGAS lum inactive and NPYLR7 ag inactive.
`CCOC(=O)N1CCC(NC(=O)c2sc3nc4c(c(C(F)(F)F)c3c2N)CC(C)CC4)CC1` (centres undefined) gave mcGAS inh inactive, hcGAS lum inactive and NPYLR7 ag 61.6.
`CCCCN1CCC(COC(=O)c2cc(Cl)c(N)c3c2OCCO3)CC1` gave mcGAS inh 91.4, hcGAS lum inactive and NPYLR7 ag inactive.
Screening CC(C)C(Cn1ccnc1)NC(=O)C1(c2ccccc2F)CC1 (centres undefined) returned mcGAS inh inactive, hcGAS lum inactive and NPYLR7 ag inactive.
O=C(c1ncc[nH]1)N1CCOC(COCc2ccccc2F)C1 (centres undefined) was read as mcGAS inh inactive, hcGAS lum inactive and NPYLR7 ag inactive.
Screening O=C(NCCc1csc2nc(-c3ccc(F)cc3)nn12)c1cccc(F)c1 returned mcGAS inh inactive, hcGAS lum inactive and NPYLR7 ag inactive.
COC(=O)c1c(C)cc(OC(=O)c2c(C)cc(O)c(C=O)c2O)c(C)c1O was read as mcGAS inh inactive and hcGAS lum inactive.
For O=[N+]([O-])c1ccccc1S(=O)(=O)N1CCN(c2nnnn2-c2ccccc2)CC1 the results were hcGAS lum inactive and NPYLR7 ag inactive.
`COc1ccc(S(=O)(=O)NCC2CCCN(C(=O)C3CCOCC3)C2)cc1` (centres undefined) gave mcGAS inh inactive, hcGAS lum inactive and NPYLR7 ag inactive.
For COc1ccc(CCN(Cc2ccco2)C(=O)CN(C(=O)Nc2ccc(F)cc2F)C(C)C)cc1OC the results were mcGAS inh inactive and hcGAS lum inactive.
Screening Cc1onc(-c2c(Cl)cccc2Cl)c1C(=O)NC1CCCCCCC1 returned mcGAS inh inactive, hcGAS lum inactive and NPYLR7 ag inactive.
`O=C(NCCC12CC3CC(CC(C3)C1)C2)c1ccc2c(=O)n3c(nc2c1)CCCCC3` gave hcGAS lum inactive and NPYLR7 ag inactive.
`CC(C)NC(=O)CN1CCN(c2cc(Oc3ccc(F)cc3Cl)ncn2)CC1` gave mcGAS inh inactive, hcGAS lum inactive and NPYLR7 ag inactive.
O=C(O)c1cc2cc(Cl)ccc2[nH]1 was read as mcGAS inh inactive, hcGAS lum inactive and NPYLR7 ag inactive.
`CNc1cc(-c2ccc(CN3CCCCC3)cn2)c2cc[nH]c2n1` gave mcGAS inh inactive, hcGAS lum 60 and NPYLR7 ag inactive.
Screening Nc1ncnc2c1ncn2C1OC(COP(=O)(O)OP(=O)(O)OP(=O)(O)OP(=O)(O)OCC2OC(n3cnc4c(N)ncnc43)C(O)C2O)C(O)C1O (centres undefined) returned mcGAS inh inactive, hcGAS lum inactive and NPYLR7 ag inactive.
`Cc1ccnc(SCc2cc(=O)c(OC(=O)COc3ccccc3C)co2)n1` gave mcGAS inh inactive, hcGAS lum inactive and NPYLR7 ag inactive.
For Cc1sc(-n2c(C)ccc2C)c(C(=O)O)c1C the results were mcGAS inh inactive, hcGAS lum inactive and NPYLR7 ag inactive.
CC1(C)OC2OC(C(O)c3cc(O)c4c(c3O)C(=O)c3ccccc3C4=O)C(C)(O)C2O1 (centres undefined) was read as hcGAS lum inactive and NPYLR7 ag 106.
`Fc1ccccc1C1CCN(Cc2cc3n(n2)CCNC3)C1` (centres undefined) gave mcGAS inh inactive, hcGAS lum inactive and NPYLR7 ag inactive.
Cc1cc(C)nc(SCc2cc(=O)c(OC(=O)Cc3cccs3)co2)n1 was read as mcGAS inh inactive, hcGAS lum inactive and NPYLR7 ag inactive.
CC(C(=O)O)n1c(O)c(C=C2C=Nc3ccccc32)sc1=S (centres undefined) was read as mcGAS inh inactive, hcGAS lum inactive and NPYLR7 ag 75.3.
N#CCSc1sc2c(O)cc(=O)[nH]c2c1C#N was read as mcGAS inh 60, hcGAS lum inactive and NPYLR7 ag inactive.
Screening O=C(c1ccc2c(c1)OCO2)N1CCCC(c2nc(-c3cccnc3)ncc2-c2ccccc2F)C1 (centres undefined) returned mcGAS inh inactive, hcGAS lum inactive and NPYLR7 ag inactive.
N#CC(C#N)=C1C=C2C=C(N3CCCCCC3)CCC2CC1 (centres undefined) was read as mcGAS inh inactive, hcGAS lum inactive and NPYLR7 ag 673.2.
Screening O=c1c(O)c(-c2cc(O)c(O)c(O)c2)oc2cc(O)cc(O)c12 returned mcGAS inh 82, hcGAS lum 71 and NPYLR7 ag inactive.
For C=CCNc1ccc2c3c(cccc13)C(=O)N(c1ccccc1)C2=O the results were mcGAS inh inactive, hcGAS lum inactive and NPYLR7 ag 99.
Cc1ccc(CN(C(=O)c2cc3cc(Cl)ccc3[nH]2)C(C)C)o1 was read as hcGAS lum inactive and NPYLR7 ag 118.
Screening C=CCOCC(O)CN(Cc1ccc2c(c1)OCO2)Cc1cc(C)ccc1C (centres undefined) returned mcGAS inh inactive, hcGAS lum inactive and NPYLR7 ag inactive.
Screening O=C(Cn1cnc2c(nnn2Cc2ccccc2F)c1=O)N1CCc2ccccc21 returned hcGAS lum inactive and NPYLR7 ag inactive.
For COCc1cc(C)nc(OCC(=O)N/N=C\c2cc(I)c(O)c([N+](=O)[O-])c2)c1C#N the results were mcGAS inh 67, hcGAS lum inactive and NPYLR7 ag inactive.
Screening COC(=O)c1sc(N)c(C(=O)OC)c1Cn1cc(C(F)(F)F)cc(Cl)c1=O returned mcGAS inh inactive, hcGAS lum 54 and NPYLR7 ag inactive.
For CCN1CCc2c(sc(NC(=O)c3ccc(OC)cc3)c2-c2nc3ccccc3s2)C1 the results were mcGAS inh inactive, hcGAS lum inactive and NPYLR7 ag inactive.
O=C1C2C3C=CC(CC3)C2C(=O)N1/N=C\c1cc2c(cc1Br)OCO2 (centres undefined) was read as mcGAS inh inactive, hcGAS lum inactive and NPYLR7 ag inactive.
For CCc1cccc2c(C(CC(=O)NCCCN3CCOCC3)c3ccc(OC)c(OC)c3)c[nH]c12 (centres undefined) the results were mcGAS inh 68 and hcGAS lum inactive.
`O=C(CSc1cn(CC(=O)N2CCCCCC2)c2ccccc12)NC1CCCC1` gave mcGAS inh inactive, hcGAS lum inactive and NPYLR7 ag 42.
For O=C(NCCCO)c1c(O)c2ccccc2[nH]c1=O the results were hcGAS lum inactive and NPYLR7 ag inactive.
Screening CC(C)N1CCNC(=O)C1CC(=O)NCc1cn[nH]c1-c1cccs1 (centres undefined) returned mcGAS inh inactive, hcGAS lum inactive and NPYLR7 ag inactive.
CCOc1cc(C=CC(=O)c2ccc3c(c2)OCCO3)cc(Br)c1OCC was read as mcGAS inh inactive, hcGAS lum inactive and NPYLR7 ag inactive.
For NC(=O)CN1c2cccc3cccc(c23)S1(=O)=O the results were hcGAS lum inactive and NPYLR7 ag 106.0.
Screening CN(CCNC(=O)c1cccnc1)S(C)(=O)=O returned hcGAS lum inactive and NPYLR7 ag inactive.
O=C(CCl)Nc1ccc(Cl)cc1[N+](=O)[O-] was read as mcGAS inh inactive, hcGAS lum inactive and NPYLR7 ag inactive.
Screening O=C(Cc1cscn1)N1CCCC(c2nc(-c3ccncc3)ncc2-c2ccccc2)C1 (centres undefined) returned hcGAS lum inactive and NPYLR7 ag inactive.
For Cc1cc(CNC(=O)C(O)CC(C)C)c2[nH]c(C)c(C)c2c1 (centres undefined) the results were mcGAS inh inactive, hcGAS lum inactive and NPYLR7 ag inactive.
